Article PMC7862700, “An all-to-all approach to the identification of sequence-specific readers for epigenetic DNA modifications on cytosine”

How the values were obtained:
Test in all cases: DAPPL (digital affinity profiling via proximity ligation, sequencing); 10 mM Tris-HCl pH 7.5, 50 mM NaCl, 1 mM DTT, 4% glycerol, room temperature, 30 min; GST-TFs on glutathione beads, 16-mer random dsDNA library, 0.1% formaldehyde crosslink after washing; high values mean tight binding
Conditions in all cases: protein: recombinant; tags: N-terminal GST; dsDNA, one strand shown
ERF = target: T1, ERF (Homo sapiens, UniProt P50548 1-548)
T1 sequence: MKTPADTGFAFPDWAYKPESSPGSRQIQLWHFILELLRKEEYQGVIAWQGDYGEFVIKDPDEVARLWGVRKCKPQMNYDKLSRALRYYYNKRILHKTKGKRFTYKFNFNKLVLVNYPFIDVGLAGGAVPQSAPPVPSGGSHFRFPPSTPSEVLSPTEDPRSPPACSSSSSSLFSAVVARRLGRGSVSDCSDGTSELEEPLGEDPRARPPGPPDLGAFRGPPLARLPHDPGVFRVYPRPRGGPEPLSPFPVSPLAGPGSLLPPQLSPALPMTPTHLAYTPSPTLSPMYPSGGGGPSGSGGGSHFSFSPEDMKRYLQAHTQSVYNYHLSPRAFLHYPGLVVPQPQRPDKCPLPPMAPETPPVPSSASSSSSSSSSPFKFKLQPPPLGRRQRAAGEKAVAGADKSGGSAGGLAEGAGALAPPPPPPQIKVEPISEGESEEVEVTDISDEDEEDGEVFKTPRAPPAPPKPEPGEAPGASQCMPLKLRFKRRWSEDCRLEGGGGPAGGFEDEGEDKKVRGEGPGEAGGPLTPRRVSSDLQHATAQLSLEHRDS
Summary of the method: (§1)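 Binding signal is given per hexamer as its read frequency for a factor divided by its frequency in the tag-only sample. GST-fused human transcription factors were expressed in yeast, captured on glutathione beads, barcoded with DNA and pooled with that sample, then incubated with 200 nmole of a 16-mer random double-stranded DNA library in Tris/NaCl/DTT/glycerol buffer for 30 min at room temperature. The pools were then washed, crosslinked, proximity-ligated, amplified by PCR and sequenced on an Illumina NextSeq500.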

ETV3L = target: T2, ETV3L (Homo sapiens, UniProt Q6ZN32 1-361)
T2 sequence: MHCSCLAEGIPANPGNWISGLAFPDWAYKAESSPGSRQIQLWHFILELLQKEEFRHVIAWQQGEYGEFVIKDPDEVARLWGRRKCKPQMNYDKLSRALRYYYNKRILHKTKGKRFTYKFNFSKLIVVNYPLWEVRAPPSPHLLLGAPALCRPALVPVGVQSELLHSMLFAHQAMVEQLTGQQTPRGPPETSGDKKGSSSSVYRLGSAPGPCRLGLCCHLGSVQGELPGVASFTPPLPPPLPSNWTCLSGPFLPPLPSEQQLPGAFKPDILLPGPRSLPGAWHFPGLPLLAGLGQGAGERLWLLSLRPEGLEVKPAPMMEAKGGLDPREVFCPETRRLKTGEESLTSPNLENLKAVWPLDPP
Summary of the method: as §1

ETS2 = target: T3, ETS2 (Homo sapiens, UniProt P15036 1-469)
T3 sequence: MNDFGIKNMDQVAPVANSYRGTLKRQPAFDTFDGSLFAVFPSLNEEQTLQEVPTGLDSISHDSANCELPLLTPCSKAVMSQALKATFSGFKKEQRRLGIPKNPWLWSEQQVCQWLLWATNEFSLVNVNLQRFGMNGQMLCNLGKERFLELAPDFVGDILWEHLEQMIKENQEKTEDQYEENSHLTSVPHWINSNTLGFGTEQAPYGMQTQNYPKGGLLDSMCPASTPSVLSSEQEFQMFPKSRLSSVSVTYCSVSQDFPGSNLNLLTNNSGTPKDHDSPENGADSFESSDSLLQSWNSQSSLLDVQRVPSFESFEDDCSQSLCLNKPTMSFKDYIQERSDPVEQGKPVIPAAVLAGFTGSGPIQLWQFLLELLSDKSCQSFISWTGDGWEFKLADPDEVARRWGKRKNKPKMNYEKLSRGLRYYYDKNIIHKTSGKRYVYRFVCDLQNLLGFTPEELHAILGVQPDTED
Summary of the method: as §1

SPDEF = target: T4, SPDEF (Homo sapiens, UniProt O95238 1-335)
T4 sequence: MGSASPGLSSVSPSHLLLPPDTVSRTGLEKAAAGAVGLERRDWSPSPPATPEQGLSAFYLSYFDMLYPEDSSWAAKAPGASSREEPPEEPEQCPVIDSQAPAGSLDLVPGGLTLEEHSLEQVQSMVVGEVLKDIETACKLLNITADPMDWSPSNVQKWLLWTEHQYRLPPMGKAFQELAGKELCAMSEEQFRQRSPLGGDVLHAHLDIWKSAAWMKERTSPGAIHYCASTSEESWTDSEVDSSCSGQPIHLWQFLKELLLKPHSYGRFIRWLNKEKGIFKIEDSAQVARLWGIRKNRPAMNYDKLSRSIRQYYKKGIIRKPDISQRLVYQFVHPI
Summary of the method: as §1

ETV7 = target: T5, ETV7 (Homo sapiens, UniProt Q9Y603 1-341)
T5 sequence: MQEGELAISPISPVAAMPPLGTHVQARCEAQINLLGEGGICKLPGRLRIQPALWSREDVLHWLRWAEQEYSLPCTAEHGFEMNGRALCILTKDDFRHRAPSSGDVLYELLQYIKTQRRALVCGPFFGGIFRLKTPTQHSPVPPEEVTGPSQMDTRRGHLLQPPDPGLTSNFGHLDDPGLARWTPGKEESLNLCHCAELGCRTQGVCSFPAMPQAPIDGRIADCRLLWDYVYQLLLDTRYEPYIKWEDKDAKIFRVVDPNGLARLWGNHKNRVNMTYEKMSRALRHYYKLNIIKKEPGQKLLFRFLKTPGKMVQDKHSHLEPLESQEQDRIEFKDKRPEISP
Summary of the method: as §1

ELF5 = target: T6, ELF5 (Homo sapiens, UniProt Q9UKW6-2 1-255)
T6 sequence: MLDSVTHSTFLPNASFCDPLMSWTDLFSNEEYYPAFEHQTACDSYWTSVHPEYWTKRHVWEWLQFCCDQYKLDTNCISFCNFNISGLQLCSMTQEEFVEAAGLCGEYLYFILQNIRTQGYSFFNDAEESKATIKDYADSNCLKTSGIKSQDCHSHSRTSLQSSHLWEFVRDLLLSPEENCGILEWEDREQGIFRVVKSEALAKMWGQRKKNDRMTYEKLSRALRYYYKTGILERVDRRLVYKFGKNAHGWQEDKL
Summary of the method: as §1

ETV3 = target: T7, ETV3 (Homo sapiens, UniProt P41162-2 1-143)
T7 sequence: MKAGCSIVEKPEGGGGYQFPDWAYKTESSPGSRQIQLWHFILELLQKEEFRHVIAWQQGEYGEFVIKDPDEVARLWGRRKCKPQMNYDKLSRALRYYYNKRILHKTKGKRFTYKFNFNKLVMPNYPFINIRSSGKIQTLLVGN
Summary of the method: as §1

ETV6 = ETV6 (Homo sapiens, UniProt P41212 1-452)
Sequence of ETV6 (P41212 whole entry): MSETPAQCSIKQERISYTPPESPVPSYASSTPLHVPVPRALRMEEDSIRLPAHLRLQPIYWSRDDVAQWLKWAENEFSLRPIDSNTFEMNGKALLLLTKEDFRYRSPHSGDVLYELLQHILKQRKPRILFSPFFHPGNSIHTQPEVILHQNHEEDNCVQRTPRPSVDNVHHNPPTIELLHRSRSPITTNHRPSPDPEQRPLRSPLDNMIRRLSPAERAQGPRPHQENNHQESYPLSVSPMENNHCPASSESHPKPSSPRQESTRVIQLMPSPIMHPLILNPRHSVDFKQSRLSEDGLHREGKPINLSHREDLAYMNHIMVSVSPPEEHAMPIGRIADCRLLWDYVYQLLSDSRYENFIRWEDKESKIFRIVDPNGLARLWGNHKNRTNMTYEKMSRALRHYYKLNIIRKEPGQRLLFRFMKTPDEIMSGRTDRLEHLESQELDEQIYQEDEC
Summary of the method: as §1

Row | Sequence | binding signal (ERF) | binding signal (ETV3L) | binding signal (ETS2) | binding signal (SPDEF) | binding signal (ETV7) | binding signal (ELF5) | binding signal (ETV3) | binding signal (ETV6)
1 | TACCGG | 1.4 fold enrichment (6-mer frequency, TF over GST control) | 1.47 fold enrichment (6-mer frequency, TF over GST control) | 1.6 fold enrichment (6-mer frequency, TF over GST control) | 1.77 fold enrichment (6-mer frequency, TF over GST control) | 1.36 fold enrichment (6-mer frequency, TF over GST control) | 1.71 fold enrichment (6-mer frequency, TF over GST control) | 1.76 fold enrichment (6-mer frequency, TF over GST control) | 1.68 fold enrichment (6-mer frequency, TF over GST control)
2 | CTGTCA | 1.17 fold enrichment (6-mer frequency, TF over GST control) | 1.22 fold enrichment (6-mer frequency, TF over GST control) | 1.14 fold enrichment (6-mer frequency, TF over GST control) | 1.06 fold enrichment (6-mer frequency, TF over GST control) | 1.12 fold enrichment (6-mer frequency, TF over GST control) | 1.14 fold enrichment (6-mer frequency, TF over GST control) | 1.09 fold enrichment (6-mer frequency, TF over GST control) | 1.1 fold enrichment (6-mer frequency, TF over GST control)
3 | ACAAAA | 1.18 fold enrichment (6-mer frequency, TF over GST control) | 1.2 fold enrichment (6-mer frequency, TF over GST control) | 1.2 fold enrichment (6-mer frequency, TF over GST control) | 1.11 fold enrichment (6-mer frequency, TF over GST control) | 1.15 fold enrichment (6-mer frequency, TF over GST control) | 1.21 fold enrichment (6-mer frequency, TF over GST control) | 1.13 fold enrichment (6-mer frequency, TF over GST control) | 1.17 fold enrichment (6-mer frequency, TF over GST control)
4 | CCATCC | 1.12 fold enrichment (6-mer frequency, TF over GST control) | 1.31 fold enrichment (6-mer frequency, TF over GST control) | 1.23 fold enrichment (6-mer frequency, TF over GST control) | 1.56 fold enrichment (6-mer frequency, TF over GST control) | 1.24 fold enrichment (6-mer frequency, TF over GST control) | 1.3 fold enrichment (6-mer frequency, TF over GST control) | 1.27 fold enrichment (6-mer frequency, TF over GST control) | 1.2 fold enrichment (6-mer frequency, TF over GST control)
5 | CTTGCA | 1.39 fold enrichment (6-mer frequency, TF over GST control) | 1.53 fold enrichment (6-mer frequency, TF over GST control) | 1.33 fold enrichment (6-mer frequency, TF over GST control) | 1.49 fold enrichment (6-mer frequency, TF over GST control) | 1.28 fold enrichment (6-mer frequency, TF over GST control) | 1.36 fold enrichment (6-mer frequency, TF over GST control) | 1.45 fold enrichment (6-mer frequency, TF over GST control) | 1.3 fold enrichment (6-mer frequency, TF over GST control)
6 | GAATTG | 1.1 fold enrichment (6-mer frequency, TF over GST control) | 1.07 fold enrichment (6-mer frequency, TF over GST control) | 1.13 fold enrichment (6-mer frequency, TF over GST control) | 1.14 fold enrichment (6-mer frequency, TF over GST control) | 1.22 fold enrichment (6-mer frequency, TF over GST control) | 1.13 fold enrichment (6-mer frequency, TF over GST control) | 1.03 fold enrichment (6-mer frequency, TF over GST control) | 1.06 fold enrichment (6-mer frequency, TF over GST control)
7 | AAGGTA | 1.05 fold enrichment (6-mer frequency, TF over GST control) | 1.14 fold enrichment (6-mer frequency, TF over GST control) | 1.11 fold enrichment (6-mer frequency, TF over GST control) | 1.16 fold enrichment (6-mer frequency, TF over GST control) | 1.18 fold enrichment (6-mer frequency, TF over GST control) | 1.06 fold enrichment (6-mer frequency, TF over GST control) | 1.09 fold enrichment (6-mer frequency, TF over GST control) | 1.19 fold enrichment (6-mer frequency, TF over GST control)
8 | CGACTT | 1.62 fold enrichment (6-mer frequency, TF over GST control) | 1.62 fold enrichment (6-mer frequency, TF over GST control) | 1.76 fold enrichment (6-mer frequency, TF over GST control) | 1.54 fold enrichment (6-mer frequency, TF over GST control) | 1.53 fold enrichment (6-mer frequency, TF over GST control) | 1.72 fold enrichment (6-mer frequency, TF over GST control) | 1.78 fold enrichment (6-mer frequency, TF over GST control) | 1.79 fold enrichment (6-mer frequency, TF over GST control)
